ALOX15B inhib: 15-hLO-2 (ALOX15B) enzyme inhibition; O15296; purified 15hLO-2, xylenol orange hydroperoxide absorbance; Potency, µM (series often up to 57.1 µM), most hits filed as inhibitors; 110,000 tested, 0.56% active; AID 881; note: nearly all actives have a fitted effect of over 60% in size
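Purified human 15hLO-2 (50 nM) preincubated 15 min with compound, then 45 uM arachidonic acid for 90 min at RT in 25 mM Hepes pH 7.5, 0.01% Triton X-100. Hydroperoxide detected by Fe-xylenol orange; 573/405 nm absorbance ratio.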
Casp1 inh: blocks human caspase-1 allosterically or competitively; Caspase-1 enzyme, Ac-WEHD-AFC fluorogenic rate; Potency, µM (series often up to 57.5 µM), hits mostly inhibitors; P29466; 75,000 tested, 0.03% active
Caspase-7 inhib: allosteric or competitive inhibitors of human caspase-7 | recombinant caspase-7, Ac-DEVD-AFC fluorescence rate | P55210 | 75,000 tested, 0.02% active | Potency, µM (highest dose often 57.5 µM), actives largely listed as inhibitors; active = well fitted inhibition curve with a large enough effect in the main read-out, with a control signal flat, not every such curve was filed as active; inconclusive = small, poorly fitted or top-dose-only effect, or a change in a side signal
Target sequence (P55210 24-198 limits assumed): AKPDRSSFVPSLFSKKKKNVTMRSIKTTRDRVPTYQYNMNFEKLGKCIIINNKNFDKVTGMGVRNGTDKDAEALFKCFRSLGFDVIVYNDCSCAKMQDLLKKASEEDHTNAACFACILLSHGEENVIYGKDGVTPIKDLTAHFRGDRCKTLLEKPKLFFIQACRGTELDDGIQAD
Target sequence (P55210 207-303 limits assumed): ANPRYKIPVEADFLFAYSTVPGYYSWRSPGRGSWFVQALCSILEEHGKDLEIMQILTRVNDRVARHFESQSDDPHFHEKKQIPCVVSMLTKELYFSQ
15-hLO inh: inhibitors of human 15-lipoxygenase (ALOX15); P16050; purified 15hLO-1, xylenol orange hydroperoxide absorbance; Potency, µM (titrated, usually from 57.1 µM), usual class: inhibitors; 74,000 tested, 1.4% active; note: nearly all actives have a fitted effect of over 55% in size
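Readout: Fe(III)-xylenol orange absorbance, 573-to-405 nm ratio as reaction progress. Enzyme 40 nM purified human 15hLO-1, substrate 50 uM arachidonic acid, 6 min RT after 15 min compound preincubation; Hepes pH 7.5 buffer with Triton X-100.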
TSHR ag: agonists of human thyroid stimulating hormone receptor; HEK293-CNG-TSHR cells (CNG channel as cAMP sensor), membrane potential dye, cAMP; 73,000 tested, 0.48% active; Potency, µM (doses to about 57.1 µM), usual class: activators; P16473; active = well fitted activation curve with a large enough effect in the main read-out, with a control signal flat, not every such curve was filed as active; inconclusive = small, poorly fitted or top-dose-only effect, or a change in a side signal; inactive = no such curve, though single readings can be large or run the other way; reference of the percent scale not stated here;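 note: the control signal comes from parental cells without the receptor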
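cAMP rise detected as CNG-channel membrane depolarization by fluorescent dye (emission 590 nm), 30 min after compound, following 60 min dye loading containing 100 uM RO 20-1724 at room temperature. Cells: TSHR/CNG HEK 293, with parental CNG HEK 293 as control.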
HEK293 cAMP cs: counter-screen for TSHR agonists: cAMP increase in parental HEK293; parental HEK293 CNG cAMP sensor, membrane potential fluorescence; Potency, µM (series often up to 57.1 µM), actives largely listed as activators; 73,000 tested, 2.5% active; AID 938; note: nearly all actives have a fitted effect of over 55% in size
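Parental HEK 293 cells stably expressing a cAMP-gated CNG channel were loaded with membrane potential dye containing 100 uM RO 20-1724 for 60 min. Compound added for 30 min; depolarization read as fluorescence intensity at 590 nm.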
A number is an active result; ! = repeats disagree; [ ] = dose if it differs, or a comment. The list is not random: actives were taken first. Their share in the collection is about 3%. Unless noted, calls come from the whole dose curve; as a rule, active = well fitted curve in the direction sought with a large enough effect; inconclusive = small, poorly fitted or top-dose-only effect, or another doubt; inactive = no such curve, though single readings can be large; an effect the other way counts as inactive or inconclusive.

Results for CN1CCN(c2nc3c(c(=O)n(C)c(=O)n3C)n2CCSc2nc3ccccc3s2)CC1 ?
Casp1 inh: inactive; Caspase-7 inhib: inactive; 15-hLO inh: 1.6µM; TSHR ag: inactive; HEK293 cAMP cs: inactive

How did COc1cc(C(=O)O[C@@H]2CC(C)=CC[C@@]3(C)CC[C@](O)(C(C)C)[C@H]23)ccc1O do in these assays?
TSHR ag: inactive; HEK293 cAMP cs: inactive

What do the screens show for `COc1ccc2c(C)cc(SCC#N)nc2c1`?
ALOX15B inhib: inactive; Casp1 inh: inactive; Caspase-7 inhib: inactive; 15-hLO inh: inactive; TSHR ag: inconclusive; HEK293 cAMP cs: 31.6µM

How did CN(C)c1ccc(N/C=C/C(=O)C(C)(C)C)cc1 do in these assays?
ALOX15B inhib: 25.1µM

What do the screens show for `OC[C@@H]1NC[C@@H](O)[C@@H](O)[C@H]1O`?
ALOX15B inhib: inactive; Casp1 inh: inactive; Caspase-7 inhib: inactive; 15-hLO inh: inactive; TSHR ag: inactive; HEK293 cAMP cs: inactive

How did CCCCCCCCC1CO1 (stereo not drawn) do in these assays?
ALOX15B inhib: inactive; Casp1 inh: inactive; Caspase-7 inhib: inactive; 15-hLO inh: inactive; TSHR ag: inactive; HEK293 cAMP cs: inactive

Results for CCOC(=O)c1c(C)oc2cc(Br)c(O)c(Br)c12 ?
ALOX15B inhib: inactive; Casp1 inh: inactive; Caspase-7 inhib: inactive; 15-hLO inh: inconclusive; TSHR ag: 25.1µM; HEK293 cAMP cs: inactive

What do the screens show for `Cc1cc(/C=N/n2cnnc2)c(C)n1-c1cccc(Cl)c1`?
ALOX15B inhib: inactive; Casp1 inh: inactive; Caspase-7 inhib: inactive; 15-hLO inh: inactive; TSHR ag: 25.1µM; HEK293 cAMP cs: inactive

How did O=C(c1ccc(Cl)s1)N1CCc2ccccc21 do in these assays?
ALOX15B inhib: inactive; Casp1 inh: inactive; Caspase-7 inhib: inactive; 15-hLO inh: inactive; TSHR ag: 15.8µM; HEK293 cAMP cs: inactive

What do the screens show for `COc1ccc(Oc2ccc(S(=O)(=O)N3CCCCC3)cc2S(=O)(=O)N2CCCCC2)cc1`?
Casp1 inh: inactive; Caspase-7 inhib: inactive; 15-hLO inh: inactive; TSHR ag: inconclusive; HEK293 cAMP cs: inconclusive

What do the screens show for `Cc1ccc(C(=O)CCNc2cccc(Br)c2)o1`?
ALOX15B inhib: inactive; Casp1 inh: inactive; Caspase-7 inhib: inactive; 15-hLO inh: 12.6µM; TSHR ag: inactive; HEK293 cAMP cs: inactive

What do the screens show for `CCN(CC)C(=O)CSc1nc2c(sc(=S)n2Cc2ccco2)c(=O)n1-c1ccccc1`?
ALOX15B inhib: inactive

How did NC([N-]/N=C/c1ccccn1)=[S]=[Fe].O=S(=O)(O)O do in these assays?
ALOX15B inhib: inactive[11.4 µM]; Casp1 inh: inactive[11.5 µM]; Caspase-7 inhib: inactive[11.5 µM]; 15-hLO inh: inactive[11.4 µM]; TSHR ag: inactive[11.4 µM]; HEK293 cAMP cs: inactive[11.4 µM]

What do the screens show for `N#C/C(C(=O)c1ccccc1)=C1/SC=C(N)N1c1ccccc1`?
ALOX15B inhib: inconclusive; Casp1 inh: inactive; Caspase-7 inhib: inactive; 15-hLO inh: 15.8µM; TSHR ag: inactive; HEK293 cAMP cs: inactive

What do the screens show for `Cc1onc(-c2ccccc2Cl)c1C(=O)OCC(=O)N1CCCc2ccccc21`?
ALOX15B inhib: inactive; Casp1 inh: inactive; Caspase-7 inhib: inactive; 15-hLO inh: 20µM; TSHR ag: inactive; HEK293 cAMP cs: inactive

Results for CN(C)Cc1ccccc1-c1nc(N(C)Cc2ccco2)c2ccccc2n1 ?
ALOX15B inhib: inactive; Casp1 inh: inactive; Caspase-7 inhib: inactive; 15-hLO inh: inactive; TSHR ag: inconclusive; HEK293 cAMP cs: 13µM

Results for COC(=O)c1sccc1NC(=O)c1ccc(Br)o1 ?
ALOX15B inhib: inactive; Casp1 inh: inactive; Caspase-7 inhib: inactive; 15-hLO inh: inactive[11.4 µM]; TSHR ag: inconclusive; HEK293 cAMP cs: 4µM

What do the screens show for `OCC1O[C@H](O[C@H]2C(O)C(O)C(O)O[C@@H]2CO)C(O)C(O)C1O` (stereo partly drawn)?
ALOX15B inhib: inactive; Casp1 inh: inactive; Caspase-7 inhib: inactive; 15-hLO inh: inactive
